Assay results as given in PubChem BioAssay AID1159580 (chemical genetic matrix, 2015).
The whole screen tested about 5,500 compounds, of which about 2,000 (36%) were called active. About 18% were inconclusive and are not listed. Cut-off read from the data, not from the text of the source: active = normalized growth mostly below about 0.91 (no sharp cut-off); inconclusive = no clear call, values can overlap the other calls; inactive = mostly above about 0.92. The list shows a part of the results.

Experiment: chemical genetic growth profiling, strain panel (AID 1159580);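 note: tested at 20 µM; growth read once vehicle control cultures reached saturation at 30 °C; 1 = growth at the plate median or of vehicle wells; lower values mean less growth of the strain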
Conditions: growth OD

Measured: normalized growth

CCN1C[C@]2(C)CC[C@H](OC)[C@]34C2[C@H](O)[C@]2(OCO[C@@]25C[C@H](OC)[C@H]2C[C@]3(O)C5[C@H]2O)C14
inactive: S. cerevisiae deletion strains, locus YAL013W, strain DEP1, active compounds read low 0.998 | S. cerevisiae deletion strains, locus YBR021W, strain FUR4, active compounds read low 1.01 | S. cerevisiae deletion strains, locus YBR229C, strain ROT2, active compounds read low 1.01 | S. cerevisiae deletion strains, locus YCL029C, strain bik1, active compounds read low 1.01 | S. cerevisiae deletion strains, locus YDL035C, strain GPR1, active compounds read low 1.03 | S. cerevisiae deletion strains, locus YDL074C, strain BRE1, active compounds read low 1.04 | S. cerevisiae deletion strains, locus YDL101C, strain DUN1, active compounds read low 1.01 | S. cerevisiae deletion strains, locus YDL134C, strain PPH21, active compounds read low 1.01 | S. cerevisiae deletion strains, locus YDL185W, strain tfp1, active compounds read low 1 | S. cerevisiae deletion strains, locus YDL192W, strain arf1, active compounds read low 1.01 | S. cerevisiae deletion strains, locus YDR101C, strain arx1, active compounds read low 0.995 | S. cerevisiae deletion strains, locus YDR150W, strain NUM1, active compounds read low 0.988 | S. cerevisiae deletion strains, locus YDR162C, strain NBP2, active compounds read low 0.992 | S. cerevisiae deletion strains, locus YDR318W, strain mcm21, active compounds read low 1.01 | S. cerevisiae deletion strains, locus YDR388W, active compounds read low 1.01 | S. cerevisiae deletion strains, locus YDR502C, strain sam2, active compounds read low 0.998 | S. cerevisiae deletion strains, locus YEL061C, strain CIN8, active compounds read low 0.994 | S. cerevisiae deletion strains, locus YER110C, active compounds read low 1.01 | S. cerevisiae deletion strains, locus YER155C, strain BEM2, active compounds read low 0.981 | S. cerevisiae deletion strains, locus YER167W, strain BCK2, active compounds read low 1 | S. cerevisiae deletion strains, locus YGL078C, strain dbp3, active compounds read low 0.998 | S. cerevisiae deletion strains, locus YGL086W, strain mad1, active compounds read low 1 | S. cerevisiae deletion strains, locus YGL248W, strain PDE1, active compounds read low 1 | S. cerevisiae deletion strains, locus YGR078C, strain PAC10, active compounds read low 1.03 | S. cerevisiae deletion strains, locus YGR135W, strain pre9, active compounds read low 1.01 | S. cerevisiae deletion strains, locus YGR229C, strain SMI1, active compounds read low 0.999 | S. cerevisiae deletion strains, locus YGR252W, strain gcn5, active compounds read low 1.02 | S. cerevisiae deletion strains, locus YHR030C, strain SLT2, active compounds read low 0.999 | S. cerevisiae deletion strains, locus YHR079C, strain IRE1 (second series), active compounds read low 1.01 | S. cerevisiae deletion strains, locus YHR094C, strain hxt1, active compounds read low 1 | S. cerevisiae deletion strains, locus YHR129C, strain ARP1, active compounds read low 1 | S. cerevisiae deletion strains, locus YHR200W, strain rpn10, active compounds read low 1 | S. cerevisiae deletion strains, locus YIL066C, strain RNR3, active compounds read low 1 | S. cerevisiae deletion strains, locus YIL073C, strain SPO22, active compounds read low 1 | S. cerevisiae deletion strains, locus YIL125W, strain kgd1, active compounds read low 1 | S. cerevisiae deletion strains, locus YIR030C, strain dcg1, active compounds read low 1 | S. cerevisiae deletion strains, locus YJL095W, strain BCK1, active compounds read low 1.04 | S. cerevisiae deletion strains, locus YJL134W, strain LCB3, active compounds read low 0.999 | S. cerevisiae deletion strains, locus YJL168C, strain set2, active compounds read low 1.01 | S. cerevisiae deletion strains, locus YJL187C, strain SWE1 (second series), active compounds read low 1.01 | S. cerevisiae deletion strains, locus YJR043C, strain POL32, active compounds read low 1.01 | S. cerevisiae deletion strains, locus YJR075W, strain HOC1, active compounds read low 1 | S. cerevisiae deletion strains, locus YKL009W, strain mrt4, active compounds read low 1.02 | S. cerevisiae deletion strains, locus YKL068W, active compounds read low 0.991 | S. cerevisiae deletion strains, locus YKL085W, strain MDH1 (second series), active compounds read low 0.999 | S. cerevisiae deletion strains, locus YKL085W, strain MDH1, active compounds read low 0.999 | S. cerevisiae deletion strains, locus YKL190W, strain CNB1, active compounds read low 0.967 | S. cerevisiae deletion strains, locus YKR001C, strain vps1, active compounds read low 1.01 | S. cerevisiae deletion strains, locus YLR039C, strain RIC1, active compounds read low 1.03 | S. cerevisiae deletion strains, locus YLR058C, strain SHM2, active compounds read low 1.01 | S. cerevisiae deletion strains, locus YLR102C, strain apc9, active compounds read low 1 | S. cerevisiae deletion strains, locus YLR262C, strain YPT6, active compounds read low 1.03 | S. cerevisiae deletion strains, locus YLR268W, strain sec22, active compounds read low 1.02 | S. cerevisiae deletion strains, locus YLR330W, strain CHS5, active compounds read low 1.01 | S. cerevisiae deletion strains, locus YLR342W, strain FKS1 (second series), active compounds read low 1.03 | S. cerevisiae deletion strains, locus YLR371W, strain rom2, active compounds read low 1 | S. cerevisiae deletion strains, locus YLR418C, strain cdc73, active compounds read low 1.04 | S. cerevisiae deletion strains, locus YML016C, strain PPZ1, active compounds read low 1 | S. cerevisiae deletion strains, locus YML032C, strain rad52, active compounds read low 1 | S. cerevisiae deletion strains, locus YML124C, strain tub3, active compounds read low 1 | S. cerevisiae deletion strains, locus YMR078C, strain ctf18, active compounds read low 1.01 | S. cerevisiae deletion strains, locus YMR223W, strain ubp8, active compounds read low 0.998 | S. cerevisiae deletion strains, locus YMR263W, strain SAP30, active compounds read low 0.998 | S. cerevisiae deletion strains, locus YMR307W, strain GAS1, active compounds read low 1.07 | S. cerevisiae deletion strains, locus YNL067W, strain RPL9B, active compounds read low 0.995 | S. cerevisiae deletion strains, locus YNL128W, strain TEP1, active compounds read low 1 | S. cerevisiae deletion strains, locus YNL153C, strain GIM3, active compounds read low 1 | S. cerevisiae deletion strains, locus YNL233W, strain BNI4, active compounds read low 1.01 | S. cerevisiae deletion strains, locus YNL250W, strain rad50, active compounds read low 0.999 | S. cerevisiae deletion strains, locus YNL271C, strain bni1, active compounds read low 1.01 | S. cerevisiae deletion strains, locus YNL298W, strain CLA4, active compounds read low 1 | S. cerevisiae deletion strains, locus YNL307C, strain MCK1, active compounds read low 1.02 | S. cerevisiae deletion strains, locus YNL322C, strain KRE1, active compounds read low 1 | S. cerevisiae deletion strains, locus YNR052C, strain pop2, active compounds read low 1.01 | S. cerevisiae deletion strains, locus YOL006C, strain TOP1, active compounds read low 1.02 | S. cerevisiae deletion strains, locus YOL012C, strain htz1 1.33 | S. cerevisiae deletion strains, locus YOL147C, strain pex11, active compounds read low 1.01 | S. cerevisiae deletion strains, locus YOR061W, strain CKA2, active compounds read low 1.01 | S. cerevisiae deletion strains, locus YOR069W, strain VPS5, active compounds read low 1 | S. cerevisiae deletion strains, locus YOR136W, strain idh2, active compounds read low 1.01 | S. cerevisiae deletion strains, locus YOR144C, strain elg1, active compounds read low 1.01 | S. cerevisiae deletion strains, locus YOR184W, strain ser1, active compounds read low 1.03 | S. cerevisiae deletion strains, locus YOR316C, strain cot1, active compounds read low 1 | S. cerevisiae deletion strains, locus YPL055C, strain LGE1, active compounds read low 0.987 | S. cerevisiae deletion strains, locus YPL241C, strain CIN2, active compounds read low 0.998 | S. cerevisiae deletion strains, locus YPR119W, strain clb2, active compounds read low 1 | S. cerevisiae deletion strains, locus YPR141C, strain kar3, active compounds read low 1 | S. cerevisiae deletion strains, locus YPR163C, strain tif3, active compounds read low 1.02 | S. cerevisiae deletion strains, locus YPR167C, strain met16, active compounds read low 1.01 | S. cerevisiae deletion strains, strain wtn01, active compounds read low 1 | S. cerevisiae strains, strain wild type, active compounds read low 0.987
